# Targets with a hit are over-represented here; the source holds about 8,800 in all. About 0.5% of all pairs of compound and target were hits.
# Compound: CC1=C(C2=C(C=C1)C(=O)C3=CC=CC=C3N2CCCN)C
# Test: log2 fold change, soluble protein after heating vs DMSO (PISA); higher = thermal stabilisation; K562 lysate, 10 uM; active = over 0.2 and 3.5 SD of the protein, either way, in both replicates (recomputed)
# Procedure, shortened: (§1)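 A 30 min treatment with 10 μM compound was applied to crude K562 extract at 1 mg/mL protein in PBS pH 7.4 with 1 mM MgCl2. Heating for 3 min spanned 48°C-58°C, after which aliquots were pooled, adjusted to 0.5% NP-40 at 4°C and spun at 21,000xg for 90 min. TMTpro 16plex LC-MS/MS of the supernatant, with channel sums equalised, gave values recorded as log-two fold change in thermal stability against solvent controls, from duplicates.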
# Chain of UniProt Q9BTE3 (Q9BTE3 whole entry, looked up): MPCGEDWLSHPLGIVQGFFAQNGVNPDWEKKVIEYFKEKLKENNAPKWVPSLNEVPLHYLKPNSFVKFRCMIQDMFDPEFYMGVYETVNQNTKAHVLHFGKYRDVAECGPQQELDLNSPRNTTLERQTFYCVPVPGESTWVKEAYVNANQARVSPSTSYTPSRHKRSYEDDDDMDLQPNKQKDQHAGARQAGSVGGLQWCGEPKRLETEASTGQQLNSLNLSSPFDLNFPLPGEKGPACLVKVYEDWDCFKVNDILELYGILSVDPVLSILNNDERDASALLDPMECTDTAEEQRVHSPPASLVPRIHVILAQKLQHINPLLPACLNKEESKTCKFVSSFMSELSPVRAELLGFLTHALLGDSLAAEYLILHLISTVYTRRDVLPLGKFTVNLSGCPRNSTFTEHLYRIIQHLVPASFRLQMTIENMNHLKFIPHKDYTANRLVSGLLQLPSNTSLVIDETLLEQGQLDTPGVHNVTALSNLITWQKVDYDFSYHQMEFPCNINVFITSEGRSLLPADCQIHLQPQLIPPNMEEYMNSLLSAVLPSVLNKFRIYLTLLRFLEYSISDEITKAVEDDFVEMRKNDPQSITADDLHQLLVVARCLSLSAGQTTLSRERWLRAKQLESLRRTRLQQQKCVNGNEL
# Chain of UniProt Q9H9A6 (Q9H9A6 whole entry, looked up): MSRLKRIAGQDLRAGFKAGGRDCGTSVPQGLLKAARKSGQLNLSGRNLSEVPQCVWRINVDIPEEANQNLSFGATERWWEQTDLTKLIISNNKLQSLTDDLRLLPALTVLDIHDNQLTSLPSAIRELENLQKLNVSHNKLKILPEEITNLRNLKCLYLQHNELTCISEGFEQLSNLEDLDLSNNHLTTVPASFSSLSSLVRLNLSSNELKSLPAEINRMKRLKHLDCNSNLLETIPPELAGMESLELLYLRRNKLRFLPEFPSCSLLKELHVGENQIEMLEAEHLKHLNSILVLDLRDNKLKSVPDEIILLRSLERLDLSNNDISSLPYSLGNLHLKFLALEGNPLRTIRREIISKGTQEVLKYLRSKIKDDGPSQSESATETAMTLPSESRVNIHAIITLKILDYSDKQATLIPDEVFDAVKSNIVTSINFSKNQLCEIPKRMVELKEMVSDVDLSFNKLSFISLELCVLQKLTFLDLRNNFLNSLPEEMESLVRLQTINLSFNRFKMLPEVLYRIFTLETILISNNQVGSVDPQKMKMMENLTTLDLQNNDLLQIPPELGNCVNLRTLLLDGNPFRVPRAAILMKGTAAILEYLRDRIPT
# Chain of UniProt Q9Y448 (Q9Y448 whole entry, looked up): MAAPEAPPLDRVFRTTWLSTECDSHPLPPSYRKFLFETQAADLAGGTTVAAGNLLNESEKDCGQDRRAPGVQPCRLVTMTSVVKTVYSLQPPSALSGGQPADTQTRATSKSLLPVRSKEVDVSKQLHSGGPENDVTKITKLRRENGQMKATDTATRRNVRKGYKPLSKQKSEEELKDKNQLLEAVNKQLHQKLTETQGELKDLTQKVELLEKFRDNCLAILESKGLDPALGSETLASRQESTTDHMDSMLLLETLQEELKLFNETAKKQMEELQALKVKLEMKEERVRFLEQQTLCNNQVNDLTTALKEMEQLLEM
# Chain of UniProt Q8N4N3 (Q8N4N3 whole entry, looked up): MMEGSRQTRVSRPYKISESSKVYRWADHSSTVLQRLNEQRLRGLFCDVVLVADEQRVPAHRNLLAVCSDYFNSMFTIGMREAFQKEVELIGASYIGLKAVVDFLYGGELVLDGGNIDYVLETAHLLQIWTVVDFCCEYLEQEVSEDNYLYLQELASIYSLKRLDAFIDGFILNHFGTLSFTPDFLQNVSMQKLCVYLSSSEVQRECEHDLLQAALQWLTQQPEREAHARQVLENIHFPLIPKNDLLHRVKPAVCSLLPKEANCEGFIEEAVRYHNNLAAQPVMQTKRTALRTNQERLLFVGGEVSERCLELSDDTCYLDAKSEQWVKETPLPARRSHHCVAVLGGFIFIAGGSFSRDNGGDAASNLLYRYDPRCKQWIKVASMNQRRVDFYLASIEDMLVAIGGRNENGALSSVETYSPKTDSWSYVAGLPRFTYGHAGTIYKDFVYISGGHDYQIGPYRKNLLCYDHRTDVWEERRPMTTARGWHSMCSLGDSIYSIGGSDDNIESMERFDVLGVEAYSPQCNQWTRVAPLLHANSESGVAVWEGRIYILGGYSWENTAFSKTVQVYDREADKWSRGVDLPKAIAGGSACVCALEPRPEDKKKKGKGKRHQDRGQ
# Chain of UniProt O95819 (O95819 whole entry, looked up): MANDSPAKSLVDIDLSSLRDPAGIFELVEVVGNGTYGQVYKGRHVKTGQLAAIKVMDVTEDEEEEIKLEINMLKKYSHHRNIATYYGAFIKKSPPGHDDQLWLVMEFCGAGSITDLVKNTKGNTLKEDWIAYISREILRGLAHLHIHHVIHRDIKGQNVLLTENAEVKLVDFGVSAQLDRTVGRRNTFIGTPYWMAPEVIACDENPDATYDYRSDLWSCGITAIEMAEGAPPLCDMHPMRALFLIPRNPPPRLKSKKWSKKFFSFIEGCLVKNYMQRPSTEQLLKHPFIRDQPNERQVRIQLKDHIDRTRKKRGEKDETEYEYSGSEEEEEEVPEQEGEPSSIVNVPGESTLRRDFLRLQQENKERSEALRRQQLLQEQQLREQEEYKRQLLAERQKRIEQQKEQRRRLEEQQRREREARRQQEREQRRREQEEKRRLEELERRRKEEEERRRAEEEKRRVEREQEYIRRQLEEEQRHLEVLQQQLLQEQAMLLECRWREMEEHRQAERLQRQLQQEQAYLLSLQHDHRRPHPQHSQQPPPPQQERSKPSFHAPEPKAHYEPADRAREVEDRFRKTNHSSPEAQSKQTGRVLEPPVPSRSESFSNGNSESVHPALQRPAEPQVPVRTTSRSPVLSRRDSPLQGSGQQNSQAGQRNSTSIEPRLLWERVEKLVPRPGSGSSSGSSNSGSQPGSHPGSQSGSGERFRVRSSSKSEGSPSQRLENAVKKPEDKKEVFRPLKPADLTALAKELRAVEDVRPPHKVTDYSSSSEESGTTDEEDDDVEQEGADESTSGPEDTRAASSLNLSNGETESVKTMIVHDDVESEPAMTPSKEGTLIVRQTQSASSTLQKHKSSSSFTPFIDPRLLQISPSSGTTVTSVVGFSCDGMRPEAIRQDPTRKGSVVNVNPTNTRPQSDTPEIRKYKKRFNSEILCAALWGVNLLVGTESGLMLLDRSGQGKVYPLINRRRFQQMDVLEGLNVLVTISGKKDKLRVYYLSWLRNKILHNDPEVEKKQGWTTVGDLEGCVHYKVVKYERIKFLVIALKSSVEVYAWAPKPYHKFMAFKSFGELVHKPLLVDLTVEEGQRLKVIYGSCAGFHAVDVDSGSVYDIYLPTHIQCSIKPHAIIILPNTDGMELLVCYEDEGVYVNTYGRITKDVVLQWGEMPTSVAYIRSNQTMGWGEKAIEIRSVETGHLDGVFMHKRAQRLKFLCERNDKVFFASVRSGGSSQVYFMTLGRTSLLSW
# Chain of UniProt Q9BQ69 (Q9BQ69 whole entry, looked up): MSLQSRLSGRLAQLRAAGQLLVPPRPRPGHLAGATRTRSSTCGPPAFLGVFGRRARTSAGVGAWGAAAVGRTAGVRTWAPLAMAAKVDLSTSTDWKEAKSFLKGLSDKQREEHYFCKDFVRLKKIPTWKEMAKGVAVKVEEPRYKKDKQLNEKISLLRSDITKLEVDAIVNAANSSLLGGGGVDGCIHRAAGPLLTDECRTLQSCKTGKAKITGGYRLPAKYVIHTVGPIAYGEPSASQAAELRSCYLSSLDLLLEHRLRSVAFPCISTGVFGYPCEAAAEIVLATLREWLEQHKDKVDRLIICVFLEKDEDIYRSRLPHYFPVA
# Chain of UniProt Q66K74 (Q66K74 whole entry, looked up): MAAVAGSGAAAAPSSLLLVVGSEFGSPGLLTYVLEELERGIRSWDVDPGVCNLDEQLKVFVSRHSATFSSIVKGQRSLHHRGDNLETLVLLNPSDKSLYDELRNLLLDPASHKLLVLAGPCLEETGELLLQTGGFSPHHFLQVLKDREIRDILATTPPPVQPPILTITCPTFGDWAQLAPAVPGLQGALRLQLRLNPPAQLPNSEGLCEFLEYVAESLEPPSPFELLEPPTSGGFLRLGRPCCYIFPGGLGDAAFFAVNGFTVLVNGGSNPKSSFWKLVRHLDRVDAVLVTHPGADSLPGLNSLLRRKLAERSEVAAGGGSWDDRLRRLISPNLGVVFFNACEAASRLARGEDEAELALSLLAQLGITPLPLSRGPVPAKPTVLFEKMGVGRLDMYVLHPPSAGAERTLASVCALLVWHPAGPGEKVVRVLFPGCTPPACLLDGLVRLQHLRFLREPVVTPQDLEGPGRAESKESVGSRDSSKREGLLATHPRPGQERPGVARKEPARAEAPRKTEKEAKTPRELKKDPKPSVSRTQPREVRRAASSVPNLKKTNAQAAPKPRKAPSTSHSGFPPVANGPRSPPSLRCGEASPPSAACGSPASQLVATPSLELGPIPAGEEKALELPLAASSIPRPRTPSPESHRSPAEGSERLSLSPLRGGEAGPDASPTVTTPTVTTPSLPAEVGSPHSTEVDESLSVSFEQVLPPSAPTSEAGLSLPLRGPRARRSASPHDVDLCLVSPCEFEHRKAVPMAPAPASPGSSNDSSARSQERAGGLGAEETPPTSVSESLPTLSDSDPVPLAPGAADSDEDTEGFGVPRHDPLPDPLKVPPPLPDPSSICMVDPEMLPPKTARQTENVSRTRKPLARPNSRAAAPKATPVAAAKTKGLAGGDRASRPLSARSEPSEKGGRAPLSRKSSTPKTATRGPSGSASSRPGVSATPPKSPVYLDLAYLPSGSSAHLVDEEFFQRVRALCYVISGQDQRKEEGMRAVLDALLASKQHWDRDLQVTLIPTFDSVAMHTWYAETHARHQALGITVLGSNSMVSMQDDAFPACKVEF
# Chain of UniProt P10620 (P10620 whole entry, looked up): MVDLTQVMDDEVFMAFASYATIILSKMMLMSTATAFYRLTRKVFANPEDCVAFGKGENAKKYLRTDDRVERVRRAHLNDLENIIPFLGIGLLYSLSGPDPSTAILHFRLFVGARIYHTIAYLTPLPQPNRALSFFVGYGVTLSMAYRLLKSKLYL
row,Target,log2 fold change
1,MAP1S (UniProt Q66K74),-0.021 (inactive)
2,MON2 isoform 5 (UniProt Q7Z3U7),0.002 (inactive)
3,LRPPRC (UniProt P42704),0.038 (inactive)
4,LBR (UniProt Q14739),0.065 (inactive)
5,MAPK14 (UniProt Q16539),-0.026 (inactive)
6,MLST8 (UniProt Q9BVC4),-0.021 (inactive)
7,MMS19 isoform 8 (UniProt Q96T76),-0.018 (inactive)
8,KNL1 (UniProt Q8NG31),-0.022 (inactive)
9,KLC1 isoform 6 (UniProt Q07866),0.012 (inactive)
10,MICU1 isoform 3 (UniProt Q9BPX6),0.013 (inactive)
11,MOCS1 isoform 8 (UniProt Q9NZB8),-0.003 (inactive)
12,KLHL36 (UniProt Q8N4N3),-0.085 (inactive)
13,MAP2K4 isoform 2 (UniProt P45985),0.006 (inactive)
14,MED17 (UniProt Q9NVC6),0.019 (inactive)
15,MAP2K5 (UniProt Q13163),-0.208 (inactive)
16,LRWD1 (UniProt Q9UFC0),-0.004 (inactive)
17,MCMBP (UniProt Q9BTE3),0.008 (inactive)
18,MRPL15 (UniProt Q9P015),-0.133 (inactive)
19,MAST4 (UniProt O15021),0.032 (inactive)
20,MBLAC2 (UniProt Q68D91),0.037 (inactive)

row,Target,log2 fold change
1,KNSTRN (UniProt Q9Y448),-0.023 (inactive)
2,MAP4K4 isoform 3 (UniProt O95819),-0.042 (inactive)
3,MACROD1 (UniProt Q9BQ69),0.017 (inactive)
4,MAPK9 (UniProt P45984),-0.086 (inactive)
5,LRRC40 (UniProt Q9H9A6),0.002 (inactive)
6,MRPL10 isoform 2 (UniProt Q7Z7H8),-0.005 (inactive)
7,"MICB, A0A140T979",-0.002 (inactive)
8,LIG3 (UniProt P49916),0.04 (inactive)
9,MAPKAPK3 (UniProt Q16644),-0.027 (inactive)
10,KIF2C (UniProt Q99661),-0.004 (inactive)
11,LRCH3 (UniProt Q96II8),-0.025 (inactive)
12,LYAR (UniProt Q9NX58),-0.012 (inactive)
13,MGST1 (UniProt P10620),-0.078 (inactive)
14,KLC4 isoform 3 (UniProt Q9NSK0),0.009 (inactive)
15,MAPKAPK5 (UniProt Q8IW41),-0.01 (inactive)
16,MED10 (UniProt Q9BTT4),-0.025 (inactive)
17,LPIN1 isoform 7 (UniProt Q14693),0.022 (inactive)
18,KIF21A isoform 5 (UniProt Q7Z4S6),-0.031 (inactive)
19,MAP2K1 (UniProt Q02750),-0.04 (inactive)

# Compound: CC1=C(C=C(C=C1)NC(=O)C2=CC(=CC=C2)C(C)(C)C#N)NC3=CC4=C(C=C3)N=CN(C4=O)C
# Test: as above
# Procedure, shortened: as §1
row,Target,log2 fold change
1,MAP1S (UniProt Q66K74),0 (inactive)
2,MON2 isoform 5 (UniProt Q7Z3U7),0.01 (inactive)
3,LRPPRC (UniProt P42704),-0.009 (inactive)
4,LBR (UniProt Q14739),-0.089 (inactive)
5,MAPK14 (UniProt Q16539),0.88 (active)
6,MLST8 (UniProt Q9BVC4),-0.003 (inactive)
7,MMS19 isoform 8 (UniProt Q96T76),0.013 (inactive)
8,KNL1 (UniProt Q8NG31),0 (inactive)
9,KLC1 isoform 6 (UniProt Q07866),0.028 (inactive)
10,MICU1 isoform 3 (UniProt Q9BPX6),-0.028 (inactive)
11,MOCS1 isoform 8 (UniProt Q9NZB8),0.069 (inactive)
12,KLHL36 (UniProt Q8N4N3),-0.005 (inactive)
13,MAP2K4 isoform 2 (UniProt P45985),-0.055 (inactive)
14,MED17 (UniProt Q9NVC6),0 (inactive)
15,MAP2K5 (UniProt Q13163),0.235 (inactive)
16,LRWD1 (UniProt Q9UFC0),0 (inactive)
17,MCMBP (UniProt Q9BTE3),0.008 (inactive)
18,MRPL15 (UniProt Q9P015),0.032 (inactive)
19,MAST4 (UniProt O15021),-0.173 (inactive)
20,MBLAC2 (UniProt Q68D91),-0.013 (inactive)

row,Target,log2 fold change
1,KNSTRN (UniProt Q9Y448),-0.032 (inactive)
2,MAP4K4 isoform 3 (UniProt O95819),-0.022 (inactive)
3,MACROD1 (UniProt Q9BQ69),-0.101 (inactive)
4,MAPK9 (UniProt P45984),0.103 (inactive)
5,LRRC40 (UniProt Q9H9A6),-0.073 (inactive)
6,MRPL10 isoform 2 (UniProt Q7Z7H8),0.025 (inactive)
7,"MICB, A0A140T979",0.016 (inactive)
8,LIG3 (UniProt P49916),-0.015 (inactive)
9,MAPKAPK3 (UniProt Q16644),0.082 (inactive)
10,KIF2C (UniProt Q99661),0.004 (inactive)
11,LRCH3 (UniProt Q96II8),0.047 (inactive)
12,LYAR (UniProt Q9NX58),0.016 (inactive)
13,MGST1 (UniProt P10620),-0.01 (inactive)
14,KLC4 isoform 3 (UniProt Q9NSK0),0.019 (inactive)
15,MAPKAPK5 (UniProt Q8IW41),0.034 (inactive)
16,MED10 (UniProt Q9BTT4),0.02 (inactive)
17,LPIN1 isoform 7 (UniProt Q14693),-0.016 (inactive)
18,KIF21A isoform 5 (UniProt Q7Z4S6),0.025 (inactive)
19,MAP2K1 (UniProt Q02750),0.007 (inactive)
